# Source: PubChem BioAssay
# Records with an inconclusive call do not appear. Active and inactive are the calls of the source. Unless noted, the rule behind the calls is not given here.
# Key:
# [1] = biological target: ATP-dependent translocase ABCB1 (Homo sapiens) (UniProt P08183); experiment: MDR1 (ABCB1) efflux transporter inhibition, cell-based (AID 377; in the data active = fluorescence slope change above about 50%); conditions: MDR1-expressing cells, fluorescent substrate accumulation slope; stronger effect = higher value; concentration not given here
# Chain of ATP-dependent translocase ABCB1 (Homo sapiens) (P08183 whole entry, looked up): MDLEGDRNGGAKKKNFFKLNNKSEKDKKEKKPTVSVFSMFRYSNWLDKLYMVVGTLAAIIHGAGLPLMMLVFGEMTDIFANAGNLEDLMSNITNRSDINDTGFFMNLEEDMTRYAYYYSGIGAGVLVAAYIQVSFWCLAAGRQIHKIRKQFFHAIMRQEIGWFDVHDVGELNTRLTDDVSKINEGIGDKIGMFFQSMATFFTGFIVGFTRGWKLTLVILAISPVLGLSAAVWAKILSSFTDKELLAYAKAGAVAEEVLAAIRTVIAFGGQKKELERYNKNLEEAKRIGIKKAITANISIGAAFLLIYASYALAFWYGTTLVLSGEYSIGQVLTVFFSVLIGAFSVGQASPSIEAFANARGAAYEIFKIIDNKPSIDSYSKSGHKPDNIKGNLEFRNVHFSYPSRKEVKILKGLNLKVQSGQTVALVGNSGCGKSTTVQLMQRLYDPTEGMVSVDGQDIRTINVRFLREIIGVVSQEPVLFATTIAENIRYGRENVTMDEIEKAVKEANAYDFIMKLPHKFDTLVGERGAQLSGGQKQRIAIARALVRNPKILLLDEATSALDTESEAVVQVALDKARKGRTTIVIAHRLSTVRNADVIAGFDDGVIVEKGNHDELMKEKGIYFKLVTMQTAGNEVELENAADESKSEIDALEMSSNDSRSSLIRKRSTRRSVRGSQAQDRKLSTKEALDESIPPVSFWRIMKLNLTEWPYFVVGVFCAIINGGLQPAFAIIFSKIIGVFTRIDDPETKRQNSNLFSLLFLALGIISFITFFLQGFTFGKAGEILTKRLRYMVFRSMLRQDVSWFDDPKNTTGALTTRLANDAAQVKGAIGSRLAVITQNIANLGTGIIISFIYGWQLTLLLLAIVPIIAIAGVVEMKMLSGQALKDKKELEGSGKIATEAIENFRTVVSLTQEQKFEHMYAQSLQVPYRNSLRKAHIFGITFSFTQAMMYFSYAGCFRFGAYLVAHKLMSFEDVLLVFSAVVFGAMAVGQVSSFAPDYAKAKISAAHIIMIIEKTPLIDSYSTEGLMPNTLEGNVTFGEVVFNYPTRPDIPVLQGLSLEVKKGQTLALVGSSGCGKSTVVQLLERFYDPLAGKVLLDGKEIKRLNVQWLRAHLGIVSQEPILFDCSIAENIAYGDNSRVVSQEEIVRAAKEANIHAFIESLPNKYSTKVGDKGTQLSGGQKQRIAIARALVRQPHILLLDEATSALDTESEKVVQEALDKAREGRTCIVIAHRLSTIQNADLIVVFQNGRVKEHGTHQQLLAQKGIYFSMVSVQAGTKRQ
# [2] = polyglutamine-triggered caspase-3 activation inhibitors, cell-based (AID 1583); conditions: polyglutamine-induced caspase-3 activation, cell assay; stronger effect = higher value;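 tested at 10 µM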
# [3] = suppressors of polyQ aggregation in yeast, 75Q-TubU reporter (AID 1593); conditions: Yeast 75Q polyglutamine aggregation reporter
# [4] = inhibitors of mitochondrial cytochrome c release, biochemical, purified mitochondria (AID 1603); conditions: stronger effect = lower value;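 note: mouse liver mitochondria challenged with calcium chloride; signal normalized to the plate average as 100%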
# [5] = inhibitors of polyQ protein aggregation (AID 1604); conditions: polyglutamine-induced protein aggregation inhibition assay; stronger effect = higher value; tested at 2.5 µM
# [6] = enhancers of glutamate uptake in motor neurons, MN-1 cell line (AID 1612); conditions: MN-1 motor neuron cells, stronger effect = higher value;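 note: tested at 1 µM final; 0% = mean of DMSO vehicle wells on each plate; positive means more glutamate uptake than control and negative means less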
# [7] = reducers of polyQ inclusions in PC12 cells, cell-based, NGF-treated PC12, GFPQ80 (AID 1614); conditions: PC12 NGF-treated GFP-polyQ80 inclusion reduction;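 note: lower means fewer inclusions and 0 means no inclusions at all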
# [8] = suppressors of polyglutamine aggregation in yeast, 75Q-TubH (AID 1616); conditions: S. cerevisiae 75Q-TubH polyglutamine aggregation suppression; stronger effect = higher value
# [9] = circadian clock period modulators, cell-based, LOPAC library, luminescence reporter (AID 2774); conditions: circadian reporter cells, at 7 µM, actives lie on both sides;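 note: values are relative to mean of DMSO wells on each plate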
# [10] = hESC survival regulators, cell-based (AID 493140); conditions: human embryonic stem cell survival screen; stronger effect = higher value;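 note: cells exposed to compounds for four days before counting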
# [11] = antimalarial activity against Dd2 strain (AID 2302;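 active = growth inhibition above 50% at the single 2 µM test dose, taken to imply half-maximal potency below 2 µM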;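 note: 0% = DMSO untreated growth and 100% = chloroquine plus artemisinin killed control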); conditions: P. falciparum Dd2 in RBCs, LDH growth readout, 72 h; at 2 µM; stronger effect = higher value
# [12] = HepG2 cytotoxicity, primary screen, cytotoxicity control for P. falciparum antimalarial project, cell-based, ATP luminescence (AID 2303;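 active = inhibition above 50%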;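 note: 0% = DMSO wells and 100% = digitonin-killed cells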); conditions: HepG2 viability, 24-48 h, at 10 µM, stronger effect = higher value
# [13] = biological target: L-lactate dehydrogenase (Plasmodium falciparum (isolate CDC / Honduras)) (UniProt Q27743); experiment: PfLDH activity inhibition – cell lysate, 3D7 strain, counter-screen for P. falciparum growth inhibition project (AID 2304);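 note: 0% = vehicle and 100% = reference inhibitor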; conditions: P. falciparum 3D7 crude extract, LDH APAD/NBT absorbance; at 2 µM; stronger effect = higher value
# Chain of L-lactate dehydrogenase (Plasmodium falciparum (isolate CDC / Honduras)) (Q27743 whole entry, looked up): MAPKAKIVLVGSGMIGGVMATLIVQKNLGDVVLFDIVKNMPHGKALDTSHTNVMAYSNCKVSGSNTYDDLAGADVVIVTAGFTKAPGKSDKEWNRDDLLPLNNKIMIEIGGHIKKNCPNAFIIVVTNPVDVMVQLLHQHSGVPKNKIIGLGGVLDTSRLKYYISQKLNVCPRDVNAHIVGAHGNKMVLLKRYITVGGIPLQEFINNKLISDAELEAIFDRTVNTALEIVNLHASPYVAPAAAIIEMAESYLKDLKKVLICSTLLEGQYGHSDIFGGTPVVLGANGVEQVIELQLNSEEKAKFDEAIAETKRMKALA
# [14] = inhibition of 3D7 malaria parasite growth – strain 3D7 (AID 2306);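 note: 0% = DMSO wells and 100% = chloroquine plus artemisinin control wells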; conditions: P. falciparum 3D7 erythrocytic growth, LDH absorbance, 72 h; at 2 µM; stronger effect = higher value
smiles,measurement,setting,value
CCn1cc(C(=O)O)c(=O)c2cc3c(cc21)OCO3,fluorescence slope change,[1],56.5% (active)
same,inhibition,[2],-14.8%
same,score,[3],1.16
same,cytochrome c release ratio,[4],0.82
same,inhibition of aggregation,[5],74.7%
same,glutamate uptake change,[6],5.71%
same,inclusion score,[7],2
same,aggregation suppression score,[8],1.09
same,period change,[9],0.16 h (inactive)
same,survival,[10],33.2 (inactive)
CNCC(O)c1ccc(O)c(O)c1 (stereo not given),period change,[9],-0.055 h (inactive)
COc1cc2c(cc1OC)-c1cc(=Nc3c(C)cc(C)cc3C)n(C)c(=O)n1CC2,growth inhibition,[11],29% (inactive)
same,inhibition,[12],14% (inactive)
same,inhibition,[13],0% (inactive)
same,growth inhibition,[14],92% (active)
same,period change,[9],0.41 h (inactive)
CCCCNc1ccc(C(=O)OCCN(C)C)cc1,inhibition,[2],3.42%
same,score,[3],1.3
same,cytochrome c release ratio,[4],0.87
same,inhibition of aggregation,[5],21.1%
same,glutamate uptake change,[6],5.32%
same,inclusion score,[7],2
same,aggregation suppression score,[8],1.05
same,period change,[9],0.035 h (inactive)
same,survival,[10],12.4 (inactive)
Cc1cn[nH]c1,period change,[9],0.23 h (inactive)
CCN1CCC[C@H]1CNC(=O)c1cc(S(N)(=O)=O)ccc1OC,period change,[9],-0.035 h (inactive)
O=C(CCNNC(=O)c1ccncc1)NCc1ccccc1,period change,[9],-0.045 h (inactive)
same,survival,[10],17.5 (inactive)
COc1cc2nc(N3CCN(C(=O)C4COc5ccccc5O4)CC3)nc(N)c2cc1OC (stereo not given),fluorescence slope change,[1],75.1% (active)
same,period change,[9],0.11 h (inactive)
same,survival,[10],4.33 (inactive)
CCOC(=O)C1=C[C@]2(CC)CCCN3CCc4c(n1c1ccccc41)[C@@H]32,fluorescence slope change,[1],107% (active)
same,period change,[9],0 h (inactive)
same,survival,[10],5.33 (inactive)
NC(N)=Nc1nc(CSCC/C(N)=N/S(N)(=O)=O)cs1,period change,[9],-0.03 h (inactive)
same,survival,[10],16.5 (inactive)
COc1cc2nc(N3CCN(C(=O)C4CCCO4)CC3)nc(N)c2cc1OC (stereo not given),period change,[9],0.02 h (inactive)
same,survival,[10],3.75 (inactive)
CO[C@@]1(NC(=O)CSCC#N)C(=O)N2C(C(=O)O)=C(CSc3nnnn3C)CS[C@@H]21,fluorescence slope change,[1],20.3% (inactive)
same,period change,[9],-0.07 h (inactive)
same,survival,[10],4.83 (inactive)
NC(N)=N/N=C/c1c(Cl)cccc1Cl,fluorescence slope change,[1],70.4% (active)
same,period change,[9],0.195 h (inactive)
same,survival,[10],17.8 (inactive)
CC(=O)OC(C)C[N+](C)(C)C (stereo not given),fluorescence slope change,[1],-0.2% (inactive)
same,period change,[9],-0.04 h (inactive)
same,survival,[10],1.33 (inactive)
COc1cc(C(=O)OCCCN2CCCN(CCCOC(=O)c3cc(OC)c(OC)c(OC)c3)CC2)cc(OC)c1OC,fluorescence slope change,[1],100% (active)
same,period change,[9],-0.025 h (inactive)
same,survival,[10],9.25 (inactive)
C[C@]12C=CC(=O)C=C1CC[C@H]1[C@@H]3C[C@@H](O)[C@](O)(C(=O)CO)[C@@]3(C)C[C@H](O)[C@@]12F,fluorescence slope change,[1],27% (inactive)
same,period change,[9],-0.51 h (inactive)
same,survival,[10],13.9 (inactive)
C=CC(N)CCC(=O)O (stereo not given),fluorescence slope change,[1],52.2% (active)
same,period change,[9],0.105 h (inactive)
same,survival,[10],14.4 (inactive)
Nc1nnc(-c2cccc(Cl)c2Cl)c(N)n1,period change,[9],-0.15 h (inactive)
Cc1cnc(NC(=O)C2=C(O)c3ccccc3S(=O)(=O)N2C)s1,period change,[9],-0.06 h (inactive)
OCc1cc(C(O)CNCCCCCCOCCCCc2ccccc2)ccc1O (stereo not given),period change,[9],-0.06 h (inactive)
NC(N)=NC(=O)Cc1c(Cl)cccc1Cl,fluorescence slope change,[1],82% (active)
same,period change,[9],0.09 h (inactive)
same,survival,[10],7.33 (inactive)
NCCS(=O)(=O)O,period change,[9],-0.23 h (inactive)
CN1C(C)(C)CCCC1(C)C,fluorescence slope change,[1],17% (inactive)
same,period change,[9],-0.07 h (inactive)
same,survival,[10],3.5 (inactive)
CNC[C@H](O)c1ccc(O)c(O)c1,period change,[9],0.025 h (inactive)
CN(C)CC[C@@H](c1ccc(Br)cc1)c1ccccn1,period change,[9],-0.05 h (inactive)
CN(C)CC[C@@H](c1ccc(Cl)cc1)c1ccccn1,period change,[9],-0.255 h (inactive)
CC(C)NCC(O)COc1ccc(CCOCC2CC2)cc1 (stereo not given),fluorescence slope change,[1],1% (inactive)
same,period change,[9],0.03 h (inactive)
same,survival,[10],8.33 (inactive)
CN1CCC(=C2c3ccccc3C=Cc3ccccc32)CC1,fluorescence slope change,[1],178% (active)
same,period change,[9],0.015 h (inactive)
same,survival,[10],13.7 (inactive)
Cc1cn([C@H]2C=C[C@@H](CO)O2)c(=O)[nH]c1=O,period change,[9],-0.14 h (inactive)
NC(=O)OCC(COC(N)=O)c1ccccc1,period change,[9],-0.105 h (inactive)
COC(=O)Nc1nc2ccc(C(=O)c3cccs3)cc2[nH]1,fluorescence slope change,[1],103% (active)
same,period change,[9],-0.58 h (inactive)
same,survival,[10],1.17 (inactive)
CCN(CC)CCNC(=O)c1ccc(NC(C)=O)cc1,period change,[9],0.01 h (inactive)
Cc1scc2c1N(C(=O)CN1CCN(C)CC1)c1ccccc1NC2=O,fluorescence slope change,[1],65.1% (active)
same,period change,[9],0.165 h (inactive)
same,survival,[10],11.3 (inactive)
Brc1c(NC2=NCCN2)ccc2nccnc12,period change,[9],-0.1 h (inactive)
CCOC(=O)c1ncn2c1CN(C)C(=O)c1cc(F)ccc1-2,period change,[9],-0.15 h (inactive)
CCCCCN(CCCCC)C(=O)C(CCC(=O)O)NC(=O)c1ccc(Cl)c(Cl)c1 (stereo not given),period change,[9],0.13 h (inactive)
same,survival,[10],1.92 (inactive)
Cc1ccc(C(=O)Nc2ccc(S(=O)(=O)O)c3cc(S(=O)(=O)O)cc(S(=O)(=O)O)c23)cc1NC(=O)c1cccc(NC(=O)Nc2cccc(C(=O)Nc3cc(C(=O)Nc4ccc(S(=O)(=O)O)c5cc(S(=O)(=O)O)cc(S(=O)(=O)O)c45)ccc3C)c2)c1,period change,[9],0.03 h (inactive)
COC(=O)[C@@H]1[C@H]2C[C@H]3c4[nH]c5ccccc5c4CCN3C[C@@H]2CC[C@@H]1O,fluorescence slope change,[1],52.6% (active)
same,period change,[9],0.095 h (inactive)
same,survival,[10],8.25 (inactive)
NC/C=C/C(=O)O,period change,[9],-0.005 h (inactive)
COc1cc(-c2ccc(=O)[nH]n2)ccc1OC(F)F,period change,[9],-0.1 h (inactive)
same,survival,[10],1.92 (inactive)
CCOC(=O)C1=C(C)NC(C)=C(C(=O)OC)C1c1cccc(Cl)c1Cl (stereo not given),fluorescence slope change,[1],28.6% (inactive)
same,period change,[9],-0.06 h (inactive)
same,survival,[10],15.7 (inactive)
CN1CCN(C2=Nc3ccccc3Oc3ccc(Cl)cc32)CC1,fluorescence slope change,[1],163% (active)
same,period change,[9],-0.045 h (inactive)
same,survival,[10],12 (inactive)
Cc1nc2n(c(=O)c1CCN1CCC(c3noc4cc(F)ccc34)CC1)CCCC2,period change,[9],0.015 h (inactive)
same,survival,[10],5 (inactive)
O=C(c1ccc(F)cc1)C1CCN(CCn2c(=O)[nH]c3ccccc3c2=O)CC1,fluorescence slope change,[1],-1% (inactive)
same,period change,[9],0 h (inactive)
same,survival,[10],12.7 (inactive)
CC(C(=O)O)c1ccc(CC2CCCC2=O)cc1 (stereo not given),period change,[9],-0.055 h (inactive)
CC[N+](C)(C)Cc1ccccc1Br,period change,[9],0.095 h (inactive)
same,survival,[10],6.92 (inactive)
Nc1ccn([C@H]2CC[C@@H](CO)O2)c(=O)n1,period change,[9],-0.095 h (inactive)
same,survival,[10],9 (inactive)
C[C@@H]1C[C@H]2[C@@H]3C[C@H](F)C4=CC(=O)C=C[C@]4(C)[C@@]3(F)[C@@H](O)C[C@]2(C)[C@@]1(O)C(=O)CO,fluorescence slope change,[1],57.3% (active)
same,survival,[10],2.17 (inactive)
COc1cc(N)c(Cl)cc1C(=O)NC1CCN(Cc2ccccc2)CC1,survival,[10],5.67 (inactive)
C[C@]12CC[C@@H]3c4ccc(O)cc4CC[C@H]3[C@@H]1CCC2=O,period change,[9],-0.125 h (inactive)
same,survival,[10],2.5 (inactive)
c1cnc(N2CCN(Cc3ccc4c(c3)OCO4)CC2)nc1,period change,[9],-0.05 h (inactive)
same,survival,[10],3.67 (inactive)
Nc1ccc(S(=O)(=O)Nc2ccc(Cl)nn2)cc1,fluorescence slope change,[1],-13.4% (inactive)
same,survival,[10],5.17 (inactive)
CC(=O)OCC(=O)[C@@]1(O)[C@H](C)C[C@H]2[C@@H]3CCC4=CC(=O)C=C[C@]4(C)[C@@]3(F)[C@@H](O)C[C@@]21C,fluorescence slope change,[1],109% (active)
same,survival,[10],16.5 (inactive)
COc1ccccc1N1CCN(CC(O)COc2cccc3ccccc23)CC1 (stereo not given),period change,[9],0.04 h (inactive)
same,survival,[10],8.25 (inactive)
CCOC(=O)OC(C)OC(=O)[C@@H]1N2C(=O)[C@@H](NC(=O)[C@H](N)c3ccccc3)[C@H]2SC1(C)C (stereo not given in full),fluorescence slope change,[1],97.9% (active)
same,survival,[10],16.9 (inactive)
C[n+]1cc2c3c(ccc2c2ccc4cc5c(cc4c21)OCO5)OCO3,period change,[9],-0.18 h (inactive)
same,survival,[10],1.33 (inactive)
COc1cc(OC)c(C(=O)CCCN2CCCC2)c(OC)c1,fluorescence slope change,[1],82.5% (active)
same,survival,[10],9.58 (inactive)
COc1ccc(C2CNC(=O)C2)cc1OC1CCCC1 (stereo not given),period change,[9],-0.065 h (inactive)
same,survival,[10],3.92 (inactive)
CC1CC(OC(=O)C(O)c2ccccc2)CC(C)(C)N1C (stereo not given),fluorescence slope change,[1],23.1% (inactive)
same,survival,[10],2.33 (inactive)
